Where “and” joins values, the source holds several entries; their conditions need not be identical. Equal entries are not always repeated. Records with an inconclusive call do not appear. Where a call stands in place of a potency, no number is given. More than one record can exist for a structure, and the calls need not agree. Calls of active or inactive are those of the source. Unless noted, the call rests on the fitted dose curve; in most records, active means well fitted curve in the direction sought with a large enough effect in the repeat runs; inconclusive means weak or mixed curves; inactive means no such curve, though single readings can be large; an effect the other way counts as inactive or inconclusive.
Key:
[1] = qHTS assay to identify small molecule agonists of the hypoxia (HIF-1) signaling pathway (AID 1224846; active means well fitted activation curve with a large enough effect in the signal ratio in the repeat runs, not every such curve was filed as active; the % refers to the signal ratio)
Summary of the method: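 ME-180 HRE-bla reporter cells; compounds in DMSO, 17 h at 37C; read-out beta-lactamase via CCF4-AM FRET.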

[2] = qHTS assay to identify small molecule agonists of H2AX - cell viability counter screen (AID 1224847; calls by dose curve; further: nearly all actives have a fitted effect of over 30% in size; further: potency means the concentration at half of the fitted maximal effect)
Summary of the method: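 Counter-screen for viability: CellTiter-Glo ATP luminescence read after 3 h compound treatment (15-point titration, 0.76% DMSO final) of CHO-K1 cells at 37C, with 30 min room-temperature reagent incubation.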

[3] = qHTS assay to identify small molecule antagonists of the estrogen related receptor (ERR) signaling pathway from Tox21 library (AID 1224848); further: nearly all actives have a fitted effect of over 50% in size; further: potency means the concentration at half of the fitted maximal effect
Summary of the method: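 Luciferase luminescence (ONE-Glo, 30 min room temperature) was the read-out. Cells of the NTP-supplied ERR line, 2,000 per well, were given 6 h at 37 C before compound addition in DMSO and 18 h exposure at 37 C.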

[4] = qHTS assay to identify small molecule agonists of the estrogen related receptor (ERR) signaling pathway from Tox21 library (AID 1224849; calls by dose curve; further: nearly all actives have a fitted effect of over 15% in size); conditions: ERR reporter cell line, ONE-Glo luciferase, 18 h
Summary of the method: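 Luciferase activity in ERR pathway reporter cells served as the agonist readout; exposure lasted 18 h at 37 C, with ONE-Glo detection after 30 min at room temperature.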

[5] = qHTS RealTime-Glo MT Cell Viability Assay in HepG2 cells - 24 hour (AID 1224867); further: nearly all actives have a fitted effect of over 50% in size
Summary of the method: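 Viability was tracked continuously by NanoLuc luminescence from prosubstrate reduced by living HepG2 cells, at successive time points over 40 h of compound exposure. Cells with reagent were preincubated 5 h at 37 °C before compound addition.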

[6] = qHTS RealTime-Glo MT Cell Viability Assay in HEK293 cells - 32 hour (AID 1224868); further: nearly all actives have a fitted effect of over 50% in size; further: potency means the concentration at half of the fitted maximal effect
Summary of the method: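 Viability tracked continuously by luminescence as live cells reduce a prosubstrate for NanoLuc; HEK293 cells preincubated 5 h, compound-treated at 37 C, and read at 0, 8, 16, 24, 32 and 40 h.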

[7] = A CellTox Green Cytotoxicity Assay to monitor cytotoxicity in HEK293 cells - 0 hour (AID 1224869); further: nearly all actives have a fitted effect of over 50% in size; further: potency means the concentration at half of the fitted maximal effect
Summary of the method: (§1)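 Real-time, in one plate: 600 HEK293 cells/well with dead-cell DNA dye, pinned compound after 5 h, 37 C incubation over 40 h; viable cells give no appreciable fluorescence.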

[8] = qHTS RealTime-Glo MT Cell Viability Assay in HepG2 cells - 40 hour (AID 1224870); further: nearly all actives have a fitted effect of over 50% in size
Summary of the method: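 Real-time viability: cells seeded at 600 per well together with NanoLuc and cell-permeant prosubstrate, compounds added after 5 h incubation. Luminescence tracked at 0, 8, 16, 24, 32 and 40 h of exposure.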

[9] = A CellTox Green Cytotoxicity Assay to monitor cytotoxicity in HEK293 cells - 40 hour (AID 1224871); further: nearly all actives have a fitted effect of over 45% in size; further: potency means the concentration at half of the fitted maximal effect
Summary of the method: as §1

| Compound | outcome [1] | Potency [2] | Potency [3] | activity change, positive = activation ([4]; at 92.4 µM (top of the series)) | Potency [5] | Potency [6] | Potency [7] | Potency [8] | Potency [9] | activity change, positive = activation ([4]; at 42.5 µM (top of the series)) |
| --- | --- | --- | --- | --- | --- | --- | --- | --- | --- | --- |
| Cc1cc(=O)[nH]c(C(C)C)n1 | inactive | inactive | inactive | 2.86% (inactive) and -3.8% (inactive) | inactive | inactive | inactive | inactive | inactive |  |
| Cc1cc(O)c2c(c1)C(=O)c1cc(O)cc(O)c1C2=O | inactive | 55.4 µM (active) and 80 µM (active) | inactive and 54.5 µM (active) | -40.4% (inactive) | inactive |  |  | inactive | inactive | -4% (inactive) |
| CCCCC(CC)COC(=O)CCCCCCCC(=O)OCC(CC)CCCC (configuration not stated) | inactive | inactive | 7.7 µM (active) and inactive | -81.2% (inactive) and -2.38% (inactive) | inactive | 6.17 µM (active) and inactive | 54.9 µM (active) and inactive | inactive | 49 µM (active) and inactive |  |
| CC(C)n1c(/C=C/[C@@H](O)C[C@@H](O)CC(=O)O)c(-c2ccc(F)cc2)c2ccccc21 | inactive | inactive |  |  | inactive | inactive | inactive | inactive | inactive |  |
| NC(=O)/N=N/C(N)=O | inactive | inactive | inactive | 0.308% (inactive) and 1.1% (inactive) |  | inactive | inactive | inactive | inactive |  |
| COCC(=O)O | inactive | inactive |  |  | inactive | inactive | inactive | inactive | inactive |  |
| Oc1ccc(OCc2ccccc2)cc1 | inactive | inactive |  |  | inactive | 1.07 µM (active) and inactive |  | inactive | inactive |  |
| CC1Cc2ccccc2N1NC(=O)c1ccc(Cl)c(S(N)(=O)=O)c1 (configuration not stated) |  | inactive | inactive | -13.4% (inactive) |  | inactive | inactive | inactive | inactive | -17.1% (inactive) |
| C=CC(=O)OCCCCCCCC(C)C | inactive | inactive |  |  | inactive | inactive | inactive | inactive | inactive |  |
| C[C@@H]1O[C@@H](OC[C@H]2O[C@@H](Oc3c(-c4ccc(O)c(O)c4)oc4cc(O)cc(O)c4c3=O)[C@H](O)[C@@H](O)[C@@H]2O)[C@H](O)[C@H](O)[C@H]1O | inactive | inactive |  |  | inactive | inactive |  | inactive | inactive |  |
| C=C1CC[C@H](O)CC1=C/C=C1\CCC[C@]2(C)[C@@H]([C@H](C)/C=C/[C@H](C)C(C)C)CC[C@@H]12 |  |  |  |  | inactive | 48.5 µM (active) and 43.6 µM (active) | inactive | inactive | inactive |  |
| CC[Si](OC(C)=O)(OC(C)=O)OC(C)=O | inactive | inactive |  |  | inactive | inactive | inactive | inactive | inactive |  |
| O=C(O)c1ccc([N+](=O)[O-])cc1 | inactive | inactive |  |  |  | inactive | inactive | inactive | inactive |  |
| COC(=O)c1ccc(C(=O)OC)cc1 | inactive | inactive |  |  | inactive | 39.4 µM (active) and inactive | inactive | inactive | 15.7 µM (active) and inactive |  |
| O=C(Cl)c1c(Cl)c(Cl)c(C(=O)Cl)c(Cl)c1Cl | inactive | inactive | inactive | 2.78% (inactive) and 1.3% (inactive) |  | inactive |  | inactive | inactive |  |
| Oc1ccc2ccccc2c1N=Nc1ccccc1 | inactive |  |  |  | inactive | inactive | inactive | inactive | inactive |  |
| Cc1ccc(C(=O)O)o1 | inactive | inactive |  |  | inactive | inactive | inactive | inactive | inactive |  |
| O=S(=O)(O)c1cc(S(=O)(=O)O)c2c(N=Nc3ccccc3)c(O)ccc2c1 | inactive | inactive |  |  | inactive | inactive |  | inactive | inactive |  |
| CC(C)(C)C(=O)C1C(=O)c2ccccc2C1=O | inactive | 88.9 µM (active) and 56.6 µM (active) |  |  |  | inactive | inactive | inactive | inactive |  |
| Oc1c(Cl)cc(Cl)c(Cl)c1Cl | inactive | 111 µM (active) | 53.3 µM (active) and 48.6 µM (active) | -46.5% (inactive) and -37.8% (inactive) |  |  | inactive | inactive | inactive |  |
| Nc1cc(-c2ccncc2)c[nH]c1=O |  | inactive | inactive | -0.579% (inactive) |  | inactive | inactive | inactive | inactive | -5.23% (inactive) |
| CCc1ccccc1O | inactive | inactive |  |  | inactive | inactive | inactive | inactive | 54.7 µM (active) and inactive |  |
| O=[N+]([O-])c1cc(N(CCO)CCO)ccc1NCCO | inactive | 50.4 µM (active) and 50.5 µM (active) |  |  |  | inactive | inactive | inactive | inactive |  |
| CCCCCCCCC | inactive | inactive |  |  | inactive | inactive | inactive | inactive | inactive |  |
| CC1CC(OC(=O)c2ccccc2O)CC(C)(C)C1 (configuration not stated) |  | inactive |  |  | inactive | inactive |  | inactive | 48.5 µM (active) and inactive |  |
| CC(C)(C)C1CCC(O)CC1 (configuration not stated) | inactive | inactive |  |  | inactive | inactive | inactive | inactive | inactive |  |
| C=C(C#N)C(=O)OCC | inactive | inactive | inactive | 7.93% (inactive) and 0.135% (inactive) |  | inactive |  | inactive | inactive |  |
| O=Nc1ccc(O)cc1 | inactive | inactive |  |  |  | inactive | inactive | inactive | inactive |  |

From PubChem BioAssay (Tox21)
